Data on 99 molecules can be found in PubChem BioAssay AID624330 (Southern Research Specialized Biocontainment Screening …, 2012).

Hit rate of the full screen: of about 340,000 compounds, about 2,100 (0.62%) were called active.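 The calls were made as follows: active = first-screen hits whose inhibition reached a set limit at any dose in the follow-up dose series; inconclusive = inhibition above the set first-screen limit but never retested; inactive = the rest.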 These entries were drawn from the full list. Potency and affinity values are given separately.

Sequence of Rac GTPase-activating protein 1 (Homo sapiens) (Q9H0H5 whole entry, looked up): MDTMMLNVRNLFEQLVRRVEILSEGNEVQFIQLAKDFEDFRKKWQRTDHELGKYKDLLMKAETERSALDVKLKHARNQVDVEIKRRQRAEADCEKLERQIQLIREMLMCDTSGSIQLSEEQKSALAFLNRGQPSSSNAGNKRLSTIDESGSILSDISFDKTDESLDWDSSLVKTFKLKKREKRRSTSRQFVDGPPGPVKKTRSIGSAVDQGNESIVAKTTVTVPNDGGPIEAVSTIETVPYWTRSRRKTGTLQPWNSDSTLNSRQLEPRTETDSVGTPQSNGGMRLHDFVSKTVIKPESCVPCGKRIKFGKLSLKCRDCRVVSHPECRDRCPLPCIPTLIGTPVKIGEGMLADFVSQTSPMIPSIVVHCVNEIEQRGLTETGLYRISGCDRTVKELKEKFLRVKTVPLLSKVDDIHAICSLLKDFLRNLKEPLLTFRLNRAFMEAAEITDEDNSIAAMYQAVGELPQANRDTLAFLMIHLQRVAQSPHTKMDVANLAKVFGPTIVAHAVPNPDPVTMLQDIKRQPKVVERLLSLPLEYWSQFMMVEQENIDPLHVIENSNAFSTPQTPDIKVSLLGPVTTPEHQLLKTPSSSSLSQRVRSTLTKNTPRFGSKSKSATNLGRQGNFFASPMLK

This assay addresses Rac GTPase-activating protein 1 (Homo sapiens) (UniProt Q9H0H5). Briefly: MgcRacGAP GTPase-activating activity inhibitors, confirmation, biochemical, ADP Hunter fluorescence, primary and confirmatory (AID 624330).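 Also: fluorescence reports GDP produced by GAP-driven GTP hydrolysis.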 Particulars: MgcRacGAP-stimulated Rac1 GTP hydrolysis, at 30 µM, hits give high values, GST-tagged Rac1 F28L mutant substrate.
In the case of `CC(C(=O)NCC1CCCCC1)N(C)Cc1ccc(Cl)cc1` (centres undefined), the inhibition was 9.97% (inactive).

Consider `NC(=O)c1ccc(NC(=O)CCc2nc3ccccc3s2)cc1`, for which the inhibition was 9.08% (inactive).

As for `Fc1ccccc1CN1CCN(c2ncccn2)CC1`, the inhibition was 18.2% (inactive).

As to `COc1ccc(CN2CCN(C(=O)c3cccnc3)CC2)cc1Br`, the inhibition is 26.4% (inactive).

On to `COc1cccc(OC)c1C(=O)N1CCN(Cc2ccncc2)CC1`, for which the inhibition is 17.3% (inactive).

Regarding `COc1ccccc1C(=O)N1CCN(CCc2ccccc2)CC1`, the inhibition was 5.14% (inactive).

On to `COc1ccccc1C(=O)N1CCN=C1SCc1cccnc1`, for which the inhibition was 9.35% (inactive).

On to `CCOc1ccccc1/C=C/c1nc2ccccc2[nH]c1=O`, for which the inhibition was -3.6% (inactive).

For `CSCCC(=O)N(C)CC1CCN(CCc2cccc(C(F)(F)F)c2)CC1`, the inhibition is -11.6% (inactive).

Take `COc1cc(OC)nc(NC(=O)NS(=O)(=O)c2ccc(OC(F)(F)F)cc2)n1`: the inhibition is 7.78% (inactive).

With `COc1ccc2nc(SCC(=O)NC3CCCCC3C)[nH]c2c1` (centres undefined), the inhibition was 6.19% (inactive).

In the case of `COc1ccc(C(O)(C(C)C)C(CN2CCOCC2)c2ccc(Cl)cc2)cc1` (centres undefined), the inhibition is 3.23% (inactive).

For the molecule `COc1ccc(-c2cnnc(N/N=C/c3ccc(O)c(OC)c3)n2)cc1`, the inhibition is 28.9% (inactive).

In the case of `COc1cc(/C=N/Nc2nc(C)cc(C)n2)cc(OC)c1OC`, the inhibition was 18.6% (inactive).

On to `COc1ccc(-c2cnnc(N/N=C/c3ccc(O)cc3)n2)cc1`, for which the inhibition was 15.5% (inactive).

In the case of `COc1cc(/C=N/Nc2nc(C)cc(C)n2)ccc1OC(=O)c1ccco1`, the inhibition is 12.7% (inactive).

With `COc1ccc(/C=N/Nc2cc(C)nc(NS(=O)(=O)c3ccc(C)cc3)n2)cc1`, the inhibition was 8.72% (inactive).

As to `COc1cc(/C=N/Nc2cc(C)nc(NS(=O)(=O)c3ccc(C)cc3)n2)ccc1O`, the inhibition was 23.4% (inactive).

In the case of `Oc1ccccc1/C=N/NC1=NCCCCC1`, the inhibition was -4.7% (inactive).

As to `Oc1ccc(/C=N/NC2=NCCCCC2)cc1`, the inhibition was 14.8% (inactive).

On to `CC(=O)NCc1nc2ccccc2n1Cc1ccccc1F`, for which the inhibition was 2.14% (inactive).

Turning to `Cc1cccc(C(=O)OCC(=O)NC2CCCCCCC2)c1`, the inhibition was -0.77% (inactive).

`Cc1cc(C)c(C#N)c(SCc2nc3ccccc3[nH]2)n1`: the inhibition is 11.2% (inactive).

Regarding `CCN(C(=O)c1ccccc1)c1ccc([N+](=O)[O-])cc1`, the inhibition was 6.29% (inactive).

Consider `C=CCn1c(N)cc(=O)nc1SCC(=O)Nc1ccc2ccccc2c1`, for which the inhibition was 6.15% (inactive).

As to `NC1=NC(c2ccccc2)CC(=O)N1` (centres undefined), the inhibition is 0.78% (inactive).

Turning to `COc1ccc(OC)c(CN2CCN(CC(=O)Nc3ccccc3C(=O)NC3CC3)CC2)c1`, the inhibition is 3.43% (inactive).

Regarding `Cc1ccc(-n2c(CNc3cccc(Cl)c3)n[nH]c2=S)cc1`, the inhibition is -10.3% (inactive).

Turning to `CCN(CC)S(=O)(=O)c1cccc(C(=O)NCC2CCCO2)c1` (centres undefined), the inhibition was -3.29% (inactive).

`S=C(c1ccc(-c2ccccc2Cl)o1)N1CCOCC1`: the inhibition is 10.6% (inactive).

Regarding `CCNc1nc(NCC)nc(N/N=C/c2ccc(Br)cc2)n1`, the inhibition is 4.59% (inactive).

As to `Cc1cc(C)nc(N/N=C/c2ccc(Cl)cc2)n1`, the inhibition was 7.83% (inactive).

With `Cc1ccc(/C=N/Nc2nc(C)cc(C)n2)cc1`, the inhibition is 6.97% (inactive).

As to `COc1ccc(/C=N/NC2=NCCCCC2)cc1`, the inhibition was -0.36% (inactive).

As for `COc1cc(/C=N/Nc2nnc3c(n2)[nH]c2ccccc23)ccc1O`, the inhibition was 9.92% (inactive).

On to `COc1ccccc1/C=N/NC1=NCCCCC1`, for which the inhibition was 4.83% (inactive).

As to `CCNc1nc(NCC)nc(N/N=C/c2ccccc2)n1`, the inhibition is 5.89% (inactive).

`COc1cc(/C=N\Nc2nc(-c3ccc(C)cc3)c(NC(C)=O)s2)ccc1O`: the inhibition is 17.7% (inactive).

Take `CS(=O)(=O)N(CC(=O)N1CCCC1)c1cc(Cl)ccc1Cl`: the inhibition was 8.42% (inactive).

Turning to `Cc1ccc(S(=O)(=O)NCC(c2ccco2)N2CCc3ccccc3C2)cc1` (centres undefined), the inhibition was 2.71% (inactive).

As to `Cc1c(N(C)S(=O)(=O)c2ccc(Cl)c(C(=O)NCC3CCCO3)c2)c(=O)n(-c2ccccc2)n1C` (centres undefined), the inhibition is 1.31% (inactive).

Consider `O=C(Nc1nnc(C2CC2)s1)C1CCCCC1`, for which the inhibition was 3.57% (inactive).

With `CCOc1ccc(CCNC(=O)COC(=O)c2ccc(OC(C)C)cc2)cc1OCC`, the inhibition was -0.74% (inactive).

Take `CCOc1ccccc1CN1CCC(N2CCC(C(=O)NC3CC3)CC2)CC1`: the inhibition was 9.11% (inactive).

Take `CCOc1ccccc1CN1CCC(O)CC1`: the inhibition was 15.6% (inactive).

Turning to `CCOc1ccc(C(=O)NCCC(=O)NCCCC(=O)O)cc1`, the inhibition was -5.31% (inactive).

In the case of `O=C(CCS(=O)(=O)c1ccc(Cl)cc1)Nc1nnc(-c2ccco2)o1`, the inhibition was 3.12% (inactive).

Turning to `COc1ccccc1CNC(=O)CCSCc1cccc(Cl)c1`, the inhibition was -0.5% (inactive).

`COc1ccc(CCNC(=O)Cc2cccc(C(F)(F)F)c2)cc1OC`: the inhibition is 8.81% (inactive).

In the case of `COc1cccc(CNCCO)c1OCc1ccc(Cl)cc1`, the inhibition was 9.58% (inactive).

Turning to `COc1ccc(NC(=O)NCCc2cccc(Cl)c2)cc1OC`, the inhibition was 11.4% (inactive).

As for `COc1ccccc1CNCc1cc(Br)ccc1OC`, the inhibition was 23.1% (inactive).

With `COc1ccc(CNCc2ccc(C(F)(F)F)cc2)cc1OC`, the inhibition was 2.76% (inactive).

As to `COc1cccc(CNCc2ccccc2OC)c1`, the inhibition is 22.3% (inactive).

For `COc1ccc(CNCCc2ccc([N+](=O)[O-])cc2)c(OC)c1OC`, the inhibition is 25.1% (inactive).

Take `O=C(NCc1ccco1)C1CCCN(c2nnc(-n3cccc3)s2)C1` (centres undefined): the inhibition was 14.7% (inactive).

Take `C=CCn1c(SCC(=O)NC2(C)CCS(=O)(=O)C2)nc2ccccc21` (centres undefined): the inhibition was 1.26% (inactive).

For `Cn1c(N)c(C(=O)CSc2nc3ccccc3n2-c2ccccc2)c(=O)n(C)c1=O`, the inhibition is 4.85% (inactive).

As for `CCOC(=O)CNC(=O)C1c2ccccc2Oc2ccccc21`, the inhibition was 3.51% (inactive).

Regarding `Cc1csc(NC(=O)c2ccncc2)n1`, the inhibition was 7.69% (inactive).

For `Cc1cc(=O)[nH]c(SCC(=O)Nc2ccccc2[N+](=O)[O-])n1`, the inhibition was 6.16% (inactive).

In the case of `CC(=O)N(C)c1ccc(N=Nc2ccc3ncccc3c2)cc1`, the inhibition is -1.54% (inactive).

Consider `COc1ccc(/C=N/NC(=O)c2sc3nc(C)cc(C)c3c2N)cc1`, for which the inhibition was 9.68% (inactive).

`O=C(O)C1Nc2c(C(F)(F)F)ccc(Cl)c2C2C=CCC12` (centres undefined): the inhibition was -3.26% (inactive).

Regarding `CC(C)C1Nc2c(O)cc(Cl)c([N+](=O)[O-])c2C2C=CCC21` (centres undefined), the inhibition is 11.3% (inactive).

Turning to `CCCCn1nc(C(=O)N(CC(C)C)c2c(N)n(CCCC)c(=O)[nH]c2=O)c2ccccc2c1=O`, the inhibition was 9.52% (inactive).

For `COc1ccccc1-c1nnc(SCC(=O)NC2CCS(=O)(=O)C2)n1N` (centres undefined), the inhibition was 8.87% (inactive).

For `Cc1cnc(C(=O)OCC(=O)c2ccc(-c3ccccc3)cc2)cn1`, the inhibition is -1.23% (inactive).

For `Cc1cnc(C(=O)Oc2c(C)ccc(C)c2C)cn1`, the inhibition is -0.23% (inactive).

As to `Cc1ccc(S(=O)(=O)N2CCC(C(=O)NCCc3ccccc3)CC2)cc1`, the inhibition is 2.72% (inactive).

As to `CSCCC(NC(=O)c1ccccc1Cl)C(=O)NNC(=O)c1ccncc1` (centres undefined), the inhibition is 7.49% (inactive).

Turning to `c1ccc(Cn2cc(-c3ccccc3)cn2)cc1`, the inhibition is 6.79% (inactive).

For the molecule `COc1ccc(C(C#N)=C2C=CC(=NO)C(C)=C2Cl)cc1`, the inhibition was 21.7% (inactive).

`COc1ccc(C(C#N)=C2C=C(Cl)C(=NO)C=C2Cl)cc1`: the inhibition is -1.89% (inactive).

On to `CC(=O)Nc1ccc(NC(=O)CN2CCN(c3ccccn3)CC2)cc1`, for which the inhibition was 6.59% (inactive).

For the molecule `CC(C)c1ccc(NC(=O)CN2CCN(c3ccccn3)CC2)cc1`, the inhibition was 7.53% (inactive).

In the case of `O=C(CN1CCN(c2ccccn2)CC1)Nc1ccccc1`, the inhibition is -4.1% (inactive).

Take `COC(=O)c1ccc(NC(=O)CN2CCN(c3ccccn3)CC2)cc1`: the inhibition is 2.35% (inactive).

On to `CN1CCN(C(=O)c2cnn3c(C(F)(F)F)cc(-c4ccc5c(c4)OCO5)nc23)CC1`, for which the inhibition is 9.9% (inactive).

For `O=c1[nH]c2c(s1)C(c1ccc(O)cc1)C1C3CCC(C3)C1S2` (centres undefined), the inhibition is 11.5% (inactive).

Turning to `C[C@H](NC(=O)[C@H](Cc1ccccc1)n1c(=O)[nH]c2ccccc2c1=O)C(=O)N1CCC[C@H]1C(=O)O`, the inhibition is -3.53% (inactive).

In the case of `O=C1C=C(NCCc2cc(Br)c(O)c(Br)c2)C(=O)c2ncccc21`, the inhibition was 9.18% (inactive).

With `COc1ccc(CCN2C(=O)c3cccnc3C2=O)cc1OC`, the inhibition was 12.5% (inactive).

Regarding `CCOC(=O)C1CCN(C(=O)C2CCN(C(=O)c3ccc([N+](=O)[O-])cc3)CC2)CC1`, the inhibition is 12% (inactive).

For the molecule `CCOC(=O)c1ccc(-n2c(=S)sc3c(=O)[nH]c(C)nc32)cc1`, the inhibition was 16.1% (inactive).

For `C=CCNC(=O)C(=O)N/N=C/c1cccc(Br)c1`, the inhibition was 5.98% (inactive).

As to `O=c1ccc2c(-c3ccccc3S(=O)(=O)O)c3ccc(O)c(O)c3oc-2c1O`, the inhibition was 42.2% (inactive).

With `O=C(O)c1ccccc1-c1c2cc(I)c(=O)c(I)c-2oc2c(I)c(O)c(I)cc12`, the inhibition is 28.3% (inactive).

In the case of `O=C(NCc1ccccc1)c1onc(CS(=O)(=O)c2ccccn2)c1C(=O)NCc1ccccc1`, the inhibition is -5.99% (inactive).

Regarding `NC(=O)C(c1ccc(Cl)cc1)c1ccc(Sc2ccc(Cl)cc2)nn1` (centres undefined), the inhibition is 11.6% (inactive).

For the molecule `Nc1cccc(C(=O)Nc2cccc3ncccc23)c1`, the inhibition is -7.17% (inactive).

Regarding `O=C(CCC(=O)N1CCOCC1)Nc1ccc(Cl)c(Cl)c1`, the inhibition is 5.89% (inactive).

As to `O=C1/C(=C/c2ccccc2)CN(C(=O)CCN2CCOCC2)C/C1=C\c1ccccc1`, the inhibition was 27.7% (inactive).

Regarding `C=CC(=O)N1C/C(=C/c2ccc(Cl)cc2)C(=O)/C(=C\c2ccc(Cl)cc2)C1`, the inhibition is 13.6% (inactive).

Turning to `C=CC(=O)N1C/C(=C/c2ccccc2)C(=O)/C(=C\c2ccccc2)C1`, the inhibition is 26.6% (inactive).

`CCOC(=O)N1C/C(=C\c2ccccc2)C(=O)/C(=C/c2ccccc2)C1`: the inhibition was 12.1% (inactive).

Turning to `CCN(CC)CCC(=O)N1c2ccccc2Sc2ccc(Cl)cc21`, the inhibition was 2.76% (inactive).

On to `C=CC(=O)N1C/C(=C/c2ccc(F)cc2)C(=O)/C(=C\c2ccc(F)cc2)C1`, for which the inhibition is 13.1% (inactive).

Regarding `O=C(/C=C/c1ccc(Cl)c(Cl)c1)N1CCOCC1`, the inhibition was -0.69% (inactive).
